Assay outcomes: PubChem BioAssay, several laboratories
Most compounds without a hit are left out; they make up all but 1.5% or so of the library.
MEX-5 binding: C. elegans MEX-5 TCR-2 RNA binding activity; activity score (negative = inhibition of binding), % at 10 µM; AID 1832; 300,000 compounds, 0.38% hits; Q9XUB2; MEX-5/FITC-TCR2 RNA binding, fluorescence polarization; hits give low values;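 active = inhibition past about -25% in most replicates, and total fluorescence under double the plate's negative control median, limit read from the data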;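 note: 0% = DMSO and -100% = 5 µM competing unlabeled TCR2 RNA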
Target sequence (Q9XUB2 whole entry, looked up): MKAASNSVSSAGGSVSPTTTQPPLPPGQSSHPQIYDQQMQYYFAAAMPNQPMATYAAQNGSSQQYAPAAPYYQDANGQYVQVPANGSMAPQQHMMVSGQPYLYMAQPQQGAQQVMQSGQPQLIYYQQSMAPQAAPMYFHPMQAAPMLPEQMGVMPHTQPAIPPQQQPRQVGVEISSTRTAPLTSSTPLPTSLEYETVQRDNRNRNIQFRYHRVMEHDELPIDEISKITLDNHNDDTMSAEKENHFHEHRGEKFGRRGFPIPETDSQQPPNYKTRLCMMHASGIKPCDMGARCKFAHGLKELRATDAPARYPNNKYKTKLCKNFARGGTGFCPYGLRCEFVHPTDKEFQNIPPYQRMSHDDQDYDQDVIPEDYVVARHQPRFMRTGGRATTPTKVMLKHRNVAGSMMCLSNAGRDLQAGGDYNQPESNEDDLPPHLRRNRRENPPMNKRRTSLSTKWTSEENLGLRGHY
GLD-1 TGE inh: GLD-1-TGE RNA interaction inhibition (C. elegans). Q17339. purified GLD-1 + fluorescein TGE RNA, fluorescence polarization. inhibition, % at 5.96 µM. 320,000 compounds, 0.44% hits. AID 2280;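 active = percent inhibition above a per-plate cutoff, the plate mean of test compounds plus 3 SD, cut at about 30% in these data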;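 note: 0% = DMSO wells with GLD-1 and probe and 100% = wells lacking GLD-1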
eLon inh: inhibitors of E. coli Lon protease. purified E. coli Lon protease, fluorescence polarization. inhibition, % at 7.94 µM. P0A9M0. 360,000 compounds, 0.42% hits. AID 602123; in the data active = inhibition above about 13%, passing the limit was not always enough;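 note: 0% = enzyme with probe and DMSO and 100% = no enzyme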
EBV gp42 block: EBV gp42 inhibition | Q1HVG2 | Fluorescence polarization binding assay, mP read-out | inhibition, % (tested at 21.74 µM) | 220,000 compounds, 0.42% hits; in the data active = inhibition above about 50%
BCLXL inh: Bcl-xL (human) inhibition; 320,000 compounds, 0.7% hits; GST-Bcl-xL / FITC-Bim BH3 peptide fluorescence polarization; inhibition, % at 10.9 µM; AID 2129; Q07817;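 active = inhibition above the mean of all tested compounds plus 3 SD, cutoff set per campaign, cut at about 30% in these data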;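 note: 0% = DMSO wells and 100% = unlabeled Bim-BH3 peptide competitor; inhibitors lower millipolarization by displacing the labeled peptide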
Target sequence (Q07817 whole entry, looked up): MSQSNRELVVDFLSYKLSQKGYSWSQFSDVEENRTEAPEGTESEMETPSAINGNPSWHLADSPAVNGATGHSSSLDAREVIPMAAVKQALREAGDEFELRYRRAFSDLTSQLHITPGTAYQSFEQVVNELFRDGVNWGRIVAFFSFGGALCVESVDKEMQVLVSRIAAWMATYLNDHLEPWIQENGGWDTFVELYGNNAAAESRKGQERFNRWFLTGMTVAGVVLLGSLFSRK
MCL1-BIM inh: MCL1-BIM-BH3 interaction inhibition (human); 320,000 compounds, 0.68% hits; inhibition, % at 10.9 µM; Q07820; GST-MCL1 / FITC-Bim-BH3 fluorescence polarization;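 active = inhibition above the mean inhibition of all tested compounds plus 3 SD, set per campaign, cut at about 40% in these data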;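 note: 0% = DMSO wells and 100% = unlabeled Bim-BH3 peptide control; higher means more loss of mP so more displacement of Bim peptide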
E coli Lon conf: E. coli Lon inhibition confirmation. shares compounds with eLon inh. purified E. coli Lon, fluorescence polarization. inhibition, % at 7.94 µM. 1,400 compounds, 31% hits. AID 602230; in the data active = inhibition above about 16%;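 note: 0% = enzyme with probe and DMSO and 100% = no enzyme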
Starred values were filed as active, the others as inactive; ? = inconclusive; . = no result shown; + = active, no number.

SMILES | MEX-5 binding | GLD-1 TGE inh | eLon inh | EBV gp42 block | BCLXL inh | MCL1-BIM inh | E coli Lon conf
Cc1ccc(C(=O)NCCc2csc(C)n2)cc1 | 0 | -3 | -10 | -11 | 4 | 0 | .
COc1cccc(OC)c1OCC(O)CN1CCN(c2ccc(F)cc2)CC1 (stereo not given) | 2 | -1 | 7 | . | -2 | 2 | .
CN(C)C(CNC(=O)c1cccc(S(=O)(=O)Nc2ccc(SC(F)F)cc2)c1)c1ccccc1 (stereo not given) | . | . | -10 | . | . | . | .
COC(=O)CNC(=O)C1Nc2ccc(OC(F)(F)F)cc2C2C=CCC12 (stereo not given) | -1 | -6 | -13 | . | -1 | 3 | .
CCOC(=O)c1cc2c(ccn2C)n1CC(=O)N1CCC(Cc2ccccc2)CC1 | 2 | 27 | 20* | 8 | 8 | 2 | 10
O=C1C(=O)C(Cl)=C(Cl)C(Cl)=C1Cl | . | . | 40* | . | . | . | 51*
CCCN1C(=O)c2cccc3c(N4CCCCC4)ccc(c23)C1=O | -135* | 35* | 74* | 80* | 43* | 35 | -23
Cc1cc2cc3c(=O)[nH]c(=O)cc-3n(CC(O)C(O)C(O)CO)c2cc1C (stereo not given) | . | . | 87* | . | . | . | 91*
Cn1c2ccccc2c(=O)c2ccc(NCc3ccc4c(c3)OCO4)cc21 | . | . | 17* | . | . | . | 3
O=C(Nc1ccc(S(=O)(=O)Nc2ncccn2)cc1)c1ccccc1 | 2 | -3 | 14 | . | 5 | 6 | .
COC(=O)N1CCCC(c2cc(C(=O)Nc3ccccc3Cl)no2)C1 (stereo not given) | . | . | 52* | . | . | . | 1
O=C(Nc1ccncc1)c1cc(S(=O)(=O)N2CCCC2)ccc1Cl | . | 4 | 21* | . | . | . | -5
Cc1cc(-c2ccccc2C(=O)O)on1 | 3 | 3 | 3 | -13 | 5 | 4 | .
CCOC(=O)C1=CCN(S(=O)(=O)c2ccccc2C)C1c1cccc(C)c1 (stereo not given) | . | . | -5 | . | . | . | .
O=C(CSc1nc(C2CCCCC2)nc2ccccc12)NCc1ccc2c(c1)OCO2 | 0 | 3 | 3 | -14 | 2 | 7 | .
O=C1c2ccccc2S(=O)(=O)N1CC(O)Cn1ccc2ccccc21 (stereo not given) | -11 | 16 | 112* | -4 | 24 | 21 | 45*
CCOc1ccc2[nH]c(C)c(CN3CCOCC3)c(=O)c2c1 | -8 | 6 | 4 | -14 | 8 | 4 | .
O=C(CSc1nc2ccccc2o1)c1ccccc1 | 0 | -2 | 53* | -20 | -2 | -7 | 24*
CCC(C)(C)NC(=O)C(c1cccc(OC)c1OC)N(CCC(C)C)C(=O)CCC(=O)Nc1cc(C)on1 (stereo not given) | 0 | -3 | 1 | -5 | 0 | -2 | .
CCOC(=O)C1CCN(S(=O)(=O)c2c(C)[nH]c(C)c2C(=O)N2CCCC2)CC1 | 0 | 7 | -3 | . | 7 | 3 | .
CC(=O)Nc1cccc(NC(=O)Cc2cccs2)c1 | -3 | 7 | -3 | . | 9 | 6 | .
CCC(=O)c1ccc(OCC(=O)Nc2nc(C)cs2)cc1 | . | 4 | 0 | . | . | . | .
CCN(CC)S(=O)(=O)c1ccc(N2CCCC2)c(NC(=O)CN2C(=O)NC3(CCCC3)C2=O)c1 | 0 | 9 | 22* | . | 3 | -4 | -4
O=C(c1ccccc1)c1ccc(C(=O)N2CCN(c3ccccc3Cl)CC2)cc1 | . | 4 | 18* | . | 4 | 6 | 5
CCN(CC)S(=O)(=O)c1ccc(C(=O)NCc2cccs2)cc1 | -3 | 2 | 19* | 1 | -1 | 0 | 1
SMILES | MEX-5 binding | GLD-1 TGE inh | eLon inh | EBV gp42 block | BCLXL inh | MCL1-BIM inh | E coli Lon conf
O=C1Cc2cc(S(=O)(=O)N3CCN(c4cccc(Cl)c4)CC3)ccc2N1 | 3 | -5 | 52* | . | -22 | -25 | -6
CCOC(=O)c1ccccc1NS(=O)(=O)c1ccc(OCC)cc1 | 0 | 14 | -9 | -9 | 3 | -6 | .
CC(NC(=O)C1CCCCC1)C(c1cccs1)N1CCOCC1 (stereo not given) | 2 | -1 | -8 | -16 | -2 | -7 | .
Cc1cc[n+](-c2[nH]c(=O)sc2/C=N/N=C(\[O-])c2ccccc2)cc1C | ? | . | 68* | 137* | . | . | 125*
Cc1cc2cc(CNC(=O)Nc3cccc(Cl)c3)ccc2n1C | -2 | 16 | 40* | -14 | 14 | 9 | 45*
COc1ccc(/C=N/Nc2cc(C)nc3c(C)cccc23)cc1 | 0 | 3 | 0 | . | 2 | 4 | .
Cc1nc(NC(=O)CSc2nnc3ccccn23)c(Cl)cc1Cl | -2 | -1 | 0 | -22 | 7 | 2 | .
COc1ccccc1N1CCN(C2CCCCC2NS(=O)(=O)c2ccc(Cl)cc2)CC1 (stereo not given) | 1 | 10 | 25* | . | -1 | -7 | -4
O=C(/C(=C/O)N=Nc1ccccc1)c1cccs1 | -3 | 1 | 22* | 2 | 1 | 3 | 12
O=S(=O)(c1ccc(NC(=S)N/N=C/c2ccc(Oc3ccccc3)cc2)cc1)N1CCOCC1 | -2 | 1 | -8 | 5 | 0 | 5 | .
Cc1ccc(-n2cnnn2)c2cccnc12 | -3 | -3 | 0 | -2 | 2 | 1 | .
Cc1cc(C)n(S(=O)(=O)/C=C/c2ccccc2)n1 | 0 | 1 | -4 | -6 | -2 | 9 | .
O=C(NCCOC(=O)c1ccc(Cl)cc1)c1cccnc1 | 1 | 6 | 16* | -7 | 1 | 2 | -9
Cc1cc(NC(=O)CCC(=O)N(Cc2ccco2)C2(C(=O)NC3CCCCC3)CCCCC2)no1 | -2 | -4 | 21* | . | -1 | -2 | -3
CC1CN(C(=O)c2ccc(NS(=O)(=O)c3ccc(F)c(F)c3)cc2)CC(C)O1 (stereo not given) | -3 | 10 | -4 | . | -3 | -2 | .
CCOC(=O)N1CCN(Cc2ccccc2F)CC1 | 0 | 11 | -2 | -5 | 2 | -3 | .
CC1CCN(C(=O)CSc2nnc(CNC(=O)COc3ccc(Cl)cc3)o2)CC1 | -2 | 1 | 1 | 0 | 2 | 6 | .
COc1ccc2c(ccc[n+]2[O-])c1 | . | . | -11 | . | . | . | .
O=C1C(=O)c2ccccc2C(O)=C1CCCCl | 0 | 1 | 77* | -17 | 5 | 1 | 5
CCOC(=O)C1CCCN(C(=O)c2ccc(S(=O)(=O)Nc3ccccc3OC)cc2)C1 (stereo not given) | . | 4 | 21* | . | 3 | 2 | -11
Cc1nc(CC(=O)N2CCN(c3cccc(C)c3C)CC2)cs1 | -2 | 7 | 24* | -2 | 15 | 16 | 2
O=C(/C=C/c1ccc(Cl)c([N+](=O)[O-])c1)Nc1ccc(NC(=O)c2ccco2)cc1 | -1 | . | -2 | 4 | . | . | .
CCS(=O)(=O)n1nc(NCc2cccc(OC)c2)nc1NCc1cccc(OC)c1 | 0 | -9 | 7 | -12 | 1 | 0 | .
O=C(c1ccccc1NS(=O)(=O)c1cccs1)N1CCCC1 | 2 | 6 | 20* | -4 | 6 | -3 | -5
